Potency data for 40 molecules are collected here from PubChem BioAssay (Tox21).

Results filed as inconclusive are left out. Entries that show only a call come without a potency. Calls of active or inactive are those of the source. The call rests on the fitted dose curve.

This experiment is described as follows: p53 small molecule agonists, cell-based qHTS assay with rat liver microsomes (AID 1963578). Particulars: HCT-116 p53RE-bla, beta-lactamase ratio, 16 h; series mostly up to 66 µM. The source says:
U.S. Tox21 Program National Center for Advancing Translational Sciences [NCATS] Division of Preclinical Innovation [DPI] U.S. Environmental Protection Agency [EPA] National Institutes of Environmental Health Sciences [NIEHS] National Toxicology Program [NTP] U.S. Food and Drug Administration [FDA] Tox21 Assay Overview: p53, a tumor suppressor protein, is activated following cellular insult, including DNA damage and other cellular stresses. The activation of p53 regulates cell fate by inducing DNA repair, cell cycle arrest, apoptosis, or cellular senescence. The activation of p53, therefore, is a good indicator of DNA damage and other cellular stresses. […] The activation of the reporter gene under culture conditions can be detected by fluorescence intensity. This cell line was used to screen the Tox21 10K compound library in the condition of presence of rat liver microsomes and to identify agonists that activate the p53 signaling pathway after in vitro metabolic activation (Ooka et al., Archive of Toxicology 96:1975-1987, 2022).
Tox21 Assay Protocol Summary: The p53RE-bla cells were dispensed at 4,000cells/3ul/well in 1536-well black-clear bottom plates. After the assay plates were incubated at 37 C, 5% CO2 incubator for 5 hours, 23 nL of compounds dissolved in DMSO, positive controls or DMSO only was transferred to the assay plate. Following compound addition, 3 uL of rat liver microsomes (Molecular Toxicology, Boone, NC) at final concentration of 0.5 mg/mL and 1uL of Beta-Nicotinamide adenine dinucleotide 2-phosphate (NADPH) at final concentration of 0.5 mg/mL were transferred to the assay plate. The plates were incubated at 37 C for 16 hours. 1 uL of LiveBLAzer detection mixture was added to each well and the plates were incubated at room temperature in the dark for 2 h.
For orientation: In qHTS, concentration-response curves come from the screen itself.
For `O=C(/C=C/c1ccc([N+](=O)[O-])cc1)c1ccccc1`, the Potency result was “inactive”.

Take `CCCCCCCCCCCCN1CCCC1=O`: the Potency result was “inactive”.

Turning to `Cc1cccc(C)c1NC(=O)C(C)N` (stereo not given), the Potency result was “inactive”.

As to `O=[N+]([O-])c1ccc(NCCO)c(OCCO)c1`, the Potency result was “inactive”.

With `CCCOC(=O)c1c(Cl)c(Cl)c(Cl)c(Cl)c1C(=O)OCCC`, the Potency result was “inactive”.

Take `COC(C(=O)O)c1ccccc1` (stereo not given): the Potency entry is “inactive”.

For the molecule `COc1cc(-c2ccc(=O)[nH]n2)ccc1OC(F)F`, the Potency entry is “inactive”.

For `CCCCCCCCCCCCCCC[C@H](O)[C@@H](N)CO`, the Potency entry is “inactive”.

On to `CCOC(=O)[C@@H](C)Oc1ccc(Oc2nc3ccc(Cl)cc3o2)cc1`, for which the Potency entry is “inactive”.

For the molecule `O=C(Nc1ccccc1)c1cc(Cl)ccc1O`, the Potency result is “inactive”.

For the molecule `Cc1cccc(OCCOc2cccc(C)c2)c1`, the Potency entry was “inactive”.

Turning to `O=C(O)c1ccc(-n2nc(-c3ccccc3O)nc2-c2ccccc2O)cc1`, the Potency entry was “inactive”.

As to `CCCCCCCCCCCCCCCC(=O)OC/C=C(C)/C=C/C=C(C)/C=C/C1=C(C)CCCC1(C)C`, the Potency result is “inactive”.

`NC(=O)n1c(O)c(C(=O)c2cccs2)c2cc(Cl)ccc21`: the Potency entry was “inactive”.

Consider `NC(N)=N/N=C/c1c(Cl)cccc1Cl`, for which the Potency entry is “inactive”.

In the case of `CSc1ccc(/C=C2/C(C)=C(CC(=O)O)c3cc(F)ccc32)cc1`, the Potency entry was “inactive”.

Take `CC(O)C#CC(C)O` (stereo not given): the Potency result was “inactive”.

In the case of `C=CC(=O)OCC(C)OCC(C)OCC(C)OC(=O)C=C` (stereo not given), the Potency result was “inactive”.

Take `CCCCCCCCOC(=O)c1cc(O)c(O)c(O)c1`: the Potency entry was “inactive”.

With `CC(C)OC(=O)CCC(=O)OC(C)C`, the Potency result was “inactive”.

On to `CCOC(=O)COc1ccc2c(c1)CC(NCC(O)c1cccc(Cl)c1)CC2` (stereo not given), for which the Potency entry is “inactive”.

For `O=[N+]([O-])c1cc(N(CCO)CCO)ccc1NCCO`, the Potency result is “inactive”.

Take `CN1CCCC(CC2c3ccccc3Sc3ccccc32)C1` (stereo not given): the Potency entry is “inactive”.

`O=C1C=CC(=O)N1c1cccc(N2C(=O)C=CC2=O)c1`: the Potency entry was “inactive”.

In the case of `CN(C)CCCN1c2ccccc2CCc2ccc(Cl)cc21`, the Potency result is “inactive”.

Regarding `O=C1c2ccccc2C(=O)c2c(Cl)cccc21`, the Potency entry was “inactive”.

Consider `NC(=O)CCCCC1CCSS1` (stereo not given), for which the Potency entry was “inactive”.

Take `CC(=O)N1CCN(c2ccc(OC[C@H]3CO[C@](Cn4ccnc4)(c4ccc(Cl)cc4Cl)O3)cc2)CC1`: the Potency result is “inactive”.

In the case of `COC(=O)/C=C/C(C)=C\C=C\C(C)=C\C=C\C=C(C)\C=C\C=C(C)\C=C\C(=O)O`, the Potency entry was “inactive”.

As for `COC(=O)Nc1nc2ccc(C(=O)c3ccccc3)cc2[nH]1`, the Potency result was “inactive”.

Regarding `Cc1c(Nc2ncccc2C(=O)O)cccc1C(F)(F)F`, the Potency entry is “inactive”.

Consider `CCOc1cccc(-n2cc(C(=O)N3CCN(c4cc(C(=O)O)c5ccccc5c4)CC3)nc2-c2ccc(C)cc2)c1`, for which the Potency entry is “inactive”.

With `C#C[C@]1(O)CC[C@H]2[C@@H]3CCc4cc(OC5CCCC5)ccc4[C@H]3CC[C@@]21C`, the Potency result is “inactive”.

Take `O=C=Nc1ccc(Cl)c(Cl)c1`: the Potency result is “inactive”.

Regarding `C[C@H]1[C@H](NC(=O)/C(=N/OC(C)(C)C(=O)O)c2csc(N)n2)C(=O)N1S(=O)(=O)O` (stereo in doubt), the Potency entry was “inactive”.

Take `Oc1ccc(-c2ccccc2)c(Cl)c1`: the Potency entry is “inactive”.

Regarding `Oc1ccc2ccccc2c1`, the Potency result is “inactive”.

Take `O=C(O)[C@H](O)c1ccccc1`: the Potency result was “inactive”.

For the molecule `COc1cc(/C=C/c2ccccc2)oc(=O)c1`, the Potency result was “inactive”.

Regarding `C[C@@H]1C[C@H]2[C@@H]3C[C@H](F)C4=CC(=O)C(Cl)=C[C@]4(C)[C@@]3(F)[C@@H](O)C[C@]2(C)[C@@]1(O)C(=O)CO`, the Potency result is “inactive”.
